# Measurements: PubChem BioAssay (NCI)
# Where “and” joins values, the source holds several entries; their conditions need not be identical. Equal values may be shown once. This is part of a sample that, as a whole, favours compounds with a hit. Of some 79,000 tested, about 15% had one in any assay. Unmarked numbers belong to inactive results. Calls of active or inactive are those of the source. Rule as the data show it: active = growth inhibition above about 70%; inactive = the rest.
# Assay: NCI Yeast Anticancer Drug Screen. Data for the mlh1 rad18 strain (AID 175)
# Conditions: S. cerevisiae mlh1 rad18 strain growth inhibition; at 50.0 µM (retest, dose inferred, filed as 5.0); stronger effect = higher value
# Outline: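 Inhibition values reflect reduced growth of mutant yeast versus vehicle-treated controls following compound exposure; the mutations affect DNA damage repair.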
row,SMILES,growth inhibition
1,CCOC(=O)c1ccc([N+](=O)[O-])o1,30%
2,CC(C)OC(=O)c1ccc(NCc2cc(O)ccc2O)cc1Cl,98% (active)
3,c1cc[c]([Sn]([NH]c2ncnc3[nH]cnc23)([NH]c2ncnc3[nH]cnc23)[c]2ccccc2)cc1,94% (active)
4,CCCCCCCCCCCCCCCCCC(=O)OCC(COC(=O)CCCN)OC(=O)CCCN (configuration not stated),99% (active)
5,CCCCN(CCCC)CCC(O)(c1ccc(OC)c2ccccc12)C(O)(CCN(CCCC)CCCC)c1ccc(OC)c2ccccc12 (configuration not stated),99% (active)
6,CC(C)(C)c1ccc(OC(=O)Nc2ccc(Cl)cc2[N+](=O)[O-])c(Br)c1,38%
7,O=[N+]([O-])c1ccc(NSc2ccccc2)cc1,99% (active)
8,COC(=O)CCC(NC(=S)N/N=C/c1ccccn1)C(=O)OC (configuration not stated),48%
9,O=C(Nc1ccccc1)OCCc1ccc(Br)cc1,0%
10,Cc1[nH]c2ccccc2c1/C=C1\C(=O)C2CCC1C2 (configuration not stated),80% (active)
11,O=[N+]([O-])c1ccc2c(c1)OCO2,5%
12,CC(CO)[C@H]1OC(=O)C=C2[C@@]13O[C@@H]3[C@H]1OC(=O)[C@@]3(C)[C@H]4O[C@H]4C[C@@]2(C)[C@@H]13 (some centres not stated),97% (active)
13,Cc1cc(C)nc(/C=C/c2ccc(/C=C/c3cc(C)cc(C)n3)cc2)c1,3%
14,O=C1C=CC(=O)N1c1cccc(F)c1,100% (active)
15,COc1ccc(C(=O)C(CN2CCCC2)CN2CCCC2)cc1,79% (active)
16,O=C1NN(C2=NNC3(C(=O)N2)c2ccccc2-c2ccccc23)C(c2ccccc2)=N/C1=C/c1ccc(O)cc1,28%
17,CC1=NN(C(=O)c2ccc(Cl)cc2)C(=O)C1N=Nc1ccc(S(=O)(=O)Nc2ncccn2)cc1 (configuration not stated),20%

row,SMILES,growth inhibition
1,CCN(CC)CCCNc1ncc(C)c2c1c1ccc3c(O)cccc3c1n2C,34%
2,O=C1SCCN1/N=C/c1ccc([N+](=O)[O-])o1,94% (active)
3,CC(C)(C)C1=NC(=S)SC2=NC(=O)C3(NN21)c1ccccc1-c1ccccc13,77% (active)
4,Cc1ccnc(NC(c2ccccc2)c2ccc3cccnc3c2O)c1 (configuration not stated),95% (active)
5,CC(=O)N(C1=C(Cl)C(=O)c2ccccc2C1=O)c1ccc(Cl)cc1,99% (active)
6,CSc1cc(C(=O)O)nc(N)n1,-4%
7,COc1ccc([C@H]2c3cc4c(cc3OC(O)(CO)[C@H]2C(=O)O)OCO4)c(OC)c1 (some centres not stated) (tested in a mixture with another compound),86% (active)
8,CC(C)C(C)OC(=O)Nc1cccc(O)c1 (configuration not stated),-102%
9,O=C(CC1(O)C(=O)Nc2c(Cl)ccc(Cl)c21)c1ccc(Cl)cc1Cl (configuration not stated),19%
10,CCOC1(OCC)Oc2c(Cl)c(Cl)c(Cl)c(Cl)c2OC1(OCC)OCC,96% (active)
11,CCN(CC)CC(C)(C)C(=O)/C=C/c1ccc(Cl)c(Cl)c1,97% (active)
12,O=c1c(NO)c([N+](=O)[O-])cnn1-c1ccccc1,-5%
13,O=C(Cl)c1cc(-c2ccc(Cl)cc2)nc2c(Cl)cccc12,99% (active)
14,COC/C=N/Nc1ccc([N+](=O)[O-])cc1,98% (active)
15,Cn1c(N)c(NC(=O)CCl)c(=O)n(C)c1=O,0%
16,CCOC(=O)C(C)(c1c(C)[nH]c2ccccc12)c1c(C)[nH]c2ccccc12,92% (active)

# Same assay, conditions: S. cerevisiae mlh1 rad18 strain growth inhibition; at 50.0 µM; stronger effect = higher value
row,SMILES,growth inhibition
1,CCOC(=O)c1ccc([N+](=O)[O-])o1,83.7% (active)
2,O=C(NCCc1c(-c2ccccc2)[nH]c2ccccc12)C(F)(F)F,60.3%
3,CC(C)OC(=O)c1ccc(NCc2cc(O)ccc2O)cc1Cl,88% (active)
4,c1cc[c]([Sn]([NH]c2ncnc3[nH]cnc23)([NH]c2ncnc3[nH]cnc23)[c]2ccccc2)cc1,89.2% (active)
5,CCCCCCCCCCCCCCCCCC(=O)OCC(COC(=O)CCCN)OC(=O)CCCN (configuration not stated),97.5% (active)
6,CCCCN(CCCC)CCC(O)(c1ccc(OC)c2ccccc12)C(O)(CCN(CCCC)CCCC)c1ccc(OC)c2ccccc12 (configuration not stated),97.5% (active)
7,CC(C)(C)c1ccc(OC(=O)Nc2ccc(Cl)cc2[N+](=O)[O-])c(Br)c1,77.5% (active)
8,CC(=O)Nc1cccc2cc(O)ccc12,23.2% and 18.1% and 22.8%
9,O=[N+]([O-])c1ccc(NSc2ccccc2)cc1,88.2% (active)
10,COC(=O)CCC(NC(=S)N/N=C/c1ccccn1)C(=O)OC (configuration not stated),61.8%
11,O=C(Nc1ccccc1)OCCc1ccc(Br)cc1,-3.25%
12,CC1=CC(O)C2CC1C2(C)C (configuration not stated),-8.1% and 0.55% and 8.15%
13,Cc1[nH]c2ccccc2c1/C=C1\C(=O)C2CCC1C2 (configuration not stated),86.9% (active)
14,O=[N+]([O-])c1ccc2c(c1)OCO2,67.7%
15,CC(CO)[C@H]1OC(=O)C=C2[C@@]13O[C@@H]3[C@H]1OC(=O)[C@@]3(C)[C@H]4O[C@H]4C[C@@]2(C)[C@@H]13 (some centres not stated),89.8% (active)
16,Cc1cc(C)nc(/C=C/c2ccc(/C=C/c3cc(C)cc(C)n3)cc2)c1,5.5%
17,O=C1C=CC(=O)N1c1cccc(F)c1,99.4% (active)
18,COc1ccc(C(=O)C(CN2CCCC2)CN2CCCC2)cc1,69.3%
19,O=C1NN(C2=NNC3(C(=O)N2)c2ccccc2-c2ccccc23)C(c2ccccc2)=N/C1=C/c1ccc(O)cc1,83.2% (active)
20,CC1=NN(C(=O)c2ccc(Cl)cc2)C(=O)C1N=Nc1ccc(S(=O)(=O)Nc2ncccn2)cc1 (configuration not stated),17.4%

row,SMILES,growth inhibition
1,CCN(CC)CCCNc1ncc(C)c2c1c1ccc3c(O)cccc3c1n2C,-3.05%
2,O=C1SCCN1/N=C/c1ccc([N+](=O)[O-])o1,92% (active)
3,CC(C)(C)C1=NC(=S)SC2=NC(=O)C3(NN21)c1ccccc1-c1ccccc13,94.9% (active)
4,Nc1ncnc2c1ncn2C1OC(CO)C(O)C1O (configuration not stated),-23.1% and 27.6% and 19.4%
5,Cc1ccnc(NC(c2ccccc2)c2ccc3cccnc3c2O)c1 (configuration not stated),97.4% (active)
6,CC(=O)N(C1=C(Cl)C(=O)c2ccccc2C1=O)c1ccc(Cl)cc1,96.7% (active)
7,CSc1cc(C(=O)O)nc(N)n1,-12.3%
8,COc1ccc([C@H]2c3cc4c(cc3OC(O)(CO)[C@H]2C(=O)O)OCO4)c(OC)c1 (some centres not stated) (tested in a mixture with another compound),80.5% (active)
9,CC(C)C(C)OC(=O)Nc1cccc(O)c1 (configuration not stated),18.4%
10,O=C(CC1(O)C(=O)Nc2c(Cl)ccc(Cl)c21)c1ccc(Cl)cc1Cl (configuration not stated),92.2% (active)
11,CCOC1(OCC)Oc2c(Cl)c(Cl)c(Cl)c(Cl)c2OC1(OCC)OCC,98.7% (active)
12,CCN(CC)CC(C)(C)C(=O)/C=C/c1ccc(Cl)c(Cl)c1,99% (active)
13,COc1cc(/C=C/C(C)=O)ccc1O,-4.85% and 23.2% and -20.9%
14,O=c1c(NO)c([N+](=O)[O-])cnn1-c1ccccc1,-0.5%
15,O=C(O)C1C2CC3C(OC(=O)C31)C2Br (configuration not stated),11.2% and 18.6% and 32%
16,O=C(Cl)c1cc(-c2ccc(Cl)cc2)nc2c(Cl)cccc12,87.2% (active)
17,COC/C=N/Nc1ccc([N+](=O)[O-])cc1,98.5% (active)
18,Cn1c(N)c(NC(=O)CCl)c(=O)n(C)c1=O,16.9%
19,CCOC(=O)C(C)(c1c(C)[nH]c2ccccc12)c1c(C)[nH]c2ccccc12,95.3% (active)
